Assay outcomes (PubChem BioAssay)
Peg3 promoter – reduces Peg3 promoter-driven luciferase expression in HeLa. 360,000 compounds, 1.7% hits. HeLa PEG-Prom luciferase reporter, luminescence, overnight. inhibition, % at 20 µM;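 active = inhibition of at least 50% at 20 µM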
CF NFkB inh – cystic fibrosis NF-kB activation inhibition | KKLEB NF-kB-GFP reporter, PAF-induced, GFP fluorescence overnight | inhibition, % at 5 µM | 360,000 compounds, 0.86% hits | AID 588850;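 active = at least 50% inhibition at 5 µM, scaled per plate between neutral and stimulator controls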;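 note: PAF is a Pseudomonas aeruginosa culture filtrate used as stimulus; plate controls were PAF-stimulated DMSO wells for no effect and unstimulated DMSO wells for full effect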
Shn3 3UTR inh – reduces Shn3 3'UTR luciferase signal in osteoblasts; Clone20 osteoblast Shn3 3'UTR firefly luciferase, 24 h; inhibition, % at 12.5 µM; 360,000 compounds, 0.52% hits; AID 588674;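 active = mean inhibition of at least 75% with every replicate also reaching 75%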;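 note: 0% = median of neutral control wells and 100% = pilot-screen positive control compound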
KKLEB cytotox – CF airway cell cytotoxicity counter-screen | KKLEB CF airway cells viability, ATPlite luminescence, overnight; stronger effect = lower value; cells stimulated with P. aeruginosa culture filtrate | activity change (cytotoxicity), % at 5 µM | 360,000 compounds, 0.36% hits | AID 602141;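 active = corrected activity change at or below -50% at 5 µM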
HIF-2a inh – blocks HIF-2a reporter activity | 786-0 RCC cells HIF-2a reporter, luciferase luminescence, overnight | inhibition, % at 18.8 µM | 360,000 compounds, 0.72% hits;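 active = inhibition of the luminescence signal of 40% or more relative to plate controls, in a single-dose primary screen at 18.75 µM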
* marks the source's active call; other numbers are inactive results; · = not tested or not shown. Sampled rows, rich in hits. Any-hit rate of the full collection: about 2.6%.

SMILES	Peg3 promoter	CF NFkB inh	Shn3 3UTR inh	KKLEB cytotox	HIF-2a inh
O=C(NCCc1ccc(Cl)cc1)C1CCN(S(=O)(=O)N2CCC3(CC2)OCCO3)CC1	7.7	5.5	-9.7	6.0	-6.2
CC(C)C(=O)n1nc(-c2cccnc2)nc1NCc1ccc(F)cc1	9.9	15.7	-5.1	-10.5	3.6
CN(C)CCCn1c2c3ccccc3ccc2c2oc(=O)c3ccccc3c21	97.4*	-132.3	-83.9	15.7	-93.8
O=C(Nc1sc2c(c1C(=O)O)CCCC2)c1ccccc1Cl	-4.0	9.1	-9.2	-4.6	-52.2
Cc1ccc(OCCNC(=O)c2cc(C3CC3)nc3c2cnn3C(C)C)cc1	22.4	20.7	22.8	-36.2	18.2
COc1cc(/C=C2/CCCC(C(=O)C(F)(F)F)=C2O)ccc1O	-30.6	19.1	-29.9	-3.6	-1.9
CSc1n[nH]c(/N=C/c2oc(O)c3ccccc23)n1	2.0	-16.7	28.9	1.6	-3.4
NS(=O)(=O)c1ccc(NC2=CC(=O)C(=O)c3ccccc32)cc1	-1.6	93.6*	-13.1	-23.8	-101.6
COC(=O)c1ccccc1-n1c(C)nc(=O)c(-c2ccccc2)c1C	-2.7	-11.4	1.7	8.5	8.0
O=c1c(/C=N\NS(=O)(=O)c2ccccc2)coc2ccc(Cl)cc12	6.8	39.1	8.0	7.6	1.6
CC(=O)Nc1ccc(S(=O)(=O)N2CCN(c3cc4c(cc3[N+](=O)[O-])n(C)c(=O)n4C)CC2)cc1	7.2	-28.5	23.2	10.6	-13.6
CC(=O)N(c1ccccc1Cl)S(=O)(=O)c1ccc(Cl)cc1	13.9	26.5	0.0	-6.7	14.1
Cc1ccccc1[C@@]1(C)ON(c2ccccc2C(F)(F)F)C1=O	79.2*	49.1	-18.4	5.3	29.1
COC(=O)N1C(=O)[C@](c2ccccc2)(C2CCCC2)N1C(=O)OC	29.9	10.7	10.8	-15.5	26.7
CCOC(=O)C1=C(CC)Nc2ccccc2N/C1=N\S(=O)(=O)c1cccc(C(C)=O)c1	13.6	15.9	-9.0	-0.5	9.3
CCc1cccc(CC)c1NC(=O)CN1CCN(S(=O)(=O)c2ccccc2)CC1	17.2	-13.7	3.7	-1.5	-2.5
CCCCCc1ccc(OCCOCCn2c[n+](C)c3ccccc32)c(CCCCC)c1	104.7*	37.9	93.4*	-42.8	9.0
O=C1NC(=Nc2ccc(Cl)cc2)/C(=C/c2ccco2)S1	62.9*	16.7	-24.7	-18.3	-15.6
CCOC(=O)CSc1nnc(-c2c[nH]c3ccccc23)o1	-5.4	-10.6	-9.1	-13.6	26.5
Cc1ccc(NS(=O)(=O)c2cc(-c3n[nH]c(=O)c4ccccc34)ccc2C)cc1	61.9*	17.6	30.7	-20.8	26.1
CCOc1ccc2c(c1)C(C)=CC(C)(C)N2S(=O)(=O)c1ccc(C)cc1	19.9	60.9*	78.5	-21.8	39.2
COc1cc(C)c2sc3ccccc3c(=O)c2c1NCCN(C)C	100.4*	-28.8	2.6	-19.0	-34.5
Cc1c(C)c2ccc(OCC(=O)NCCc3c[nH]c4ccccc34)cc2oc1=O	-8.5	-4.2	0.2	0.8	-10.4
CCOC(=O)C1CCCN(C(=O)Cn2sc3nc(C)cc(C)c3c2=O)C1 (stereo not drawn)	-22.2	16.0	97.3*	13.5	4.5
Nc1cccc(-c2cc3ccccc3oc2=O)c1	-60.8	2.4	9.8	1.4	40.8*
SMILES	Peg3 promoter	CF NFkB inh	Shn3 3UTR inh	KKLEB cytotox	HIF-2a inh
Cc1nc(Nc2nc(CSc3nc4ccccc4[nH]3)cc(=O)[nH]2)nc2ccccc12	102.0*	30.7	77.6	13.5	-22.5
Cc1nc(SC(C(N)=O)c2ccccc2)c(C#N)c(C)c1C (stereo not drawn)	-49.8	-18.2	-9.1	16.9	-62.9
C#CC[N+]1(CC#Cc2ccccc2)CCCCC1	4.0	6.0	10.5	-4.3	12.6
COCC(C)NC(=O)CCS(=O)(=O)c1nc(-c2ccc(OC)cc2)cc(C(F)(F)F)n1 (stereo not drawn)	109.9*	86.2*	-9.0	-75.6*	93.6*
O=C(NC1CC1)c1ccc(-c2nc3ccccc3s2)s1	61.7*	-13.0	76.0	-66.3*	46.6*
CC1=CC(Cc2ccccc2)N(C)C(C(N)=O)C1 (stereo not drawn)	8.9	-8.9	6.7	-10.9	-1.4
Cc1cccc(C(=O)N2CCC(Cc3ccccc3)CC2)c1[N+](=O)[O-]	17.1	46.7	8.2	-6.0	22.6
COC(=O)c1cccc(NC(=O)CCCN2C(=O)NC3(CCCC3)C2=O)c1	-16.2	-12.7	11.5	17.4	9.9
Cc1ccc(Cl)cc1N1CCN(C(=O)c2cc3c(=O)[nH]c4ccccc4c3n2C)CC1	56.4*	27.4	7.9	-13.7	0.7
COc1ccc(C(CCNCc2ccc(F)cc2)c2ccc(F)cc2)cc1 (stereo not drawn)	80.5*	17.0	42.3	-19.0	-4.1
Cc1cc(C)c2nc(NNC(=O)c3cc(-c4cccs4)nc4ccccc34)sc2c1	51.7*	11.7	0.7	-3.5	2.0
Nc1nc(N)c2cc(Sc3ccc(Cl)cc3)ccc2n1	103.9*	31.2	79.0	-16.1	-55.6
CC1C=CC=CC=CC=CC=CC=CC=CC(OC2OC(C)C(O)C(N)C2O)CC2OC(O)(CC(O)CC(O)C(O)CCC(O)CC(O)CC(=O)OC(C)C(C)C1O)CC(O)C2C(=O)O (stereo not drawn)	-20.4	55.2*	20.8	-9.4	-6.2
COc1cccc(NC(=O)CSc2nc3c(sc4ccccc43)c(=O)n2CCCN2CCCC2)c1	94.3*	-5.5	-39.2	-14.5	-27.8
COc1ccccc1N/C=C/c1onc(C)c1[N+](=O)[O-]	0.3	-40.0	5.9	14.3	-70.7
COc1cccc(/C=N\NS(=O)(=O)c2ccccc2)c1OC	16.8	-38.5	6.3	-16.8	7.2
CCOC(=O)c1nc(N/N=C/c2ccccc2)sc1Br	-91.4	0.4	-29.4	18.8	-66.2
Cc1ccc(C2C(/C=C3/SC(=S)NC3=O)=C(c3cccs3)Oc3ccccc32)cc1 (stereo not drawn)	45.9	63.5*	22.4	-37.9	-44.7
COC(=O)CC1(c2cccc3ccccc23)C(=O)c2ccccc2C1=O	12.9	0.9	-14.7	-1.2	77.5*
NC(N)=N/N=C/c1ccc(OCc2ccccc2)cc1	54.1*	-4.6	0.3	-12.1	-115.3
COc1ccc(CCNC(=O)C2CCN(S(=O)(=O)c3ccc(C)cc3)CC2)cc1OC	6.2	-10.5	6.5	2.4	1.5
O=C(COc1ccc(OCc2ccccc2)cc1)NC1CCOC1=O (stereo not drawn)	-6.7	12.7	8.7	2.3	5.1
Cn1nnnc1SCc1nc2scc(-c3ccc(Cl)cc3)c2c(=O)[nH]1	4.3	7.4	30.0	-6.7	1.3
COc1ccc2cc(CCNC(=O)c3ccc(S(=O)(=O)N4CCOCC4)cc3)c(=O)[nH]c2c1	14.7	2.6	11.6	11.2	27.0
